# Experimental data reported in PubChem BioAssay AID463173 (ICCB-Longwood Screening Facility, Harvard Medical School, 2010).
# In all, about 52,000 compounds went through this assay and about 4,300 (8.3%) were called active. The list comes from a sample in which actives are over-represented; it also holds similar structures and randomly drawn compounds. Values without a mark were called inactive. Rule as the data show it: active = survival mostly below about 52% (no sharp cut-off); inactive = mostly above about 56%.
# Tested on: DeltatarO mutant
# Experiment: growth inhibition of S. aureus wild type versus tarO mutant, primary screen, teichoic acid synthesis inhibitors, RN4220, OD600 (AID 463173)
# Details: OD600, 18 h, stronger effect = lower value, screened at 18.75 µg/mL (by protocol)
row,Structure (SMILES),survival
1,COc1ccc(C2CC(=O)c3cc(-c4nc(-c5cccc([N+](=O)[O-])c5)cs4)c(=O)n(-c4ccc(OC)cc4)c3C2)cc1 (stereo unspecified),57%
2,CCC(=O)c1cc2c(cc1NC(=O)c1ccccc1F)OCCO2,68%
3,Oc1ccccc1-c1nc(/C=C/c2ccc(F)cc2)no1,79%
4,O=C(NCc1ccco1)c1ccc2c(c1)N(Cc1ccc(Cl)cc1)C(=O)c1ccccc1S2,71%
5,Cc1ccc(NC(=O)CN(Cc2ccccc2)S(=O)(=O)c2ccc3nc(C)sc3c2)c(C)c1,83%
6,COC(=O)CNC(=O)c1cc2sccc2n1Cc1ccccc1,97%
7,O=C(NC1CC(=O)N(c2cccc(F)c2)C1)c1ccc(S(=O)(=O)N2CCCCC2)cc1 (stereo unspecified),91%
8,COCCCNC(=O)c1cc(-c2cccnc2)nc2ccc(S(=O)(=O)N3CCC(C)CC3)cc12,113%
9,COc1ccccc1NC(=O)c1oc2ccccc2c1NC(=O)c1c(F)cccc1F,51%
10,CCC(C(=O)NC1CCCC1)N(C(=O)Cn1nnc(-c2cccs2)n1)c1cnc2ccccc2c1 (stereo unspecified),92%
11,CC1=C(C(=O)Nc2ccc(Cl)cc2)C(CC(C)C)n2nc(SCc3ccccc3C)nc2N1 (stereo unspecified),127%
12,Cc1ccc(CNc2ncnc3c2c(-c2ccccc2)cn3-c2ccccc2)cc1,90%
13,COc1ccc2c(c1)c1c(c(=O)n(Cc3ccccc3)c(=O)n1Cc1cccc(Cl)c1)n2C,82%
14,CCc1ccccc1NC(=O)Cn1nnc(C(=O)NCc2cccc(OC)c2)c1N,70%
15,Cc1cc(OCC(=O)Nc2ccc(C(=O)OC3CCCCC3)cc2)cc(C)c1Cl,50%
16,COc1ccc2c(c1)c1c(c(=O)n(CCc3ccccc3)c(=O)n1Cc1ccccc1)n2C,90%
17,COC(=O)c1ccc(NC(=O)CC2C(=O)N(c3cccc(C)c3)C(=O)N2Cc2ccco2)cc1 (stereo unspecified),92%
18,CC(=O)N1CCCc2cc(S(=O)(=O)N3CCC(C(=O)NCCC(C)C)CC3)ccc21,91%
19,COc1cccc(C(=O)N(Cc2cccnc2)c2nc3c(OC)ccc(C)c3s2)c1OC,73%
20,Cc1cccc(-c2nc3c4ccccc4nc(NCCc4ccccc4)n3n2)c1,7% (active)
21,O=C(Nc1cccc(Cl)c1Cl)c1ccc2c(c1)N(Cc1cccc(Cl)c1)C(=O)c1ccccc1S2(=O)=O,108%
22,Brc1ccc(-c2ccc(CNCCSc3nnnn3-c3ccccc3)o2)cc1,67%
23,Cc1cccc(CNC(=O)Cn2nc(C)n3c(cc4cc(F)ccc43)c2=O)c1,77%
24,COc1ccc(-c2cn3cccnc3n2)cc1NC(=O)c1cc(C)cc(C)c1,61%

row,Structure (SMILES),survival
1,COc1ccc(OC)c(NC(=O)c2cc3c(n(-c4ccc(Cl)cc4)c2=O)CC(C)(C)CC3=O)c1,69%
2,N#Cc1ccccc1NC(=O)C(=O)NCCc1csc(-c2ccc(C(F)(F)F)cc2)n1,85%
3,CC1CCN(C(=O)c2cc(-c3cccc(Cl)c3)on2)CC1,-15% (active)
4,COc1ccc(C(=O)/C=C/c2cn(CC(O)CN(CC(C)C)CC(C)C)c3ccccc23)cc1OC (stereo unspecified),91%
5,O=C(CCCn1c(=O)c2cccn2c2ccc(F)cc21)NCc1ccc(Cl)cc1,38% (active)
6,CC(=O)Nc1ccc(Nc2ncnc3sc4c(c23)CCCC4)cc1,76%
7,COCc1cc(C)nc2c1C(=O)NC(c1ccc(Br)cc1)N2Cc1ccccc1 (stereo unspecified),69%
8,COc1ccc(-c2nc(S(=O)(=O)c3ccc(C)cc3)c(NCc3ccccc3)o2)cc1,67%
9,COc1ccc(C2C(C(=O)Nc3ccccc3)=C(C)Nc3nc(-c4ccccc4)nn32)c(OC)c1 (stereo unspecified),82%
10,Cc1ccc(-n2nc3c(=O)n(C(C)C(=O)NCc4ccccc4C)nc(C)c3c2C)cc1 (stereo unspecified),94%
11,COc1cccc(C2C=C(c3ccccc3)Nc3c(C(=O)Nc4ccccc4)cnn32)c1OC (stereo unspecified),13% (active)
12,CCOC(=O)c1c(S(=O)(=O)N2CCCC(C(=O)NCc3cccc(OC)c3)C2)c(C)n(C)c1C (stereo unspecified),117%
13,CCOC(=O)c1cc(OC(=O)c2ccc(Cl)cc2)n(-c2ccccc2)n1,85% (active)
14,COc1ccc(-c2cnnn2-c2ccc(NC(=O)c3ccc(S(=O)(=O)N(C)C)cc3)cc2)cc1,81%
15,CCOC(=O)c1sc(NC(=O)C(C)Sc2nc(-c3ccccc3)cc(C(F)(F)F)n2)c(C(=O)OC)c1C (stereo unspecified),159%
16,CCCN1C(C(=O)c2ccccc2)=C(OC(=O)COc2ccc(C)cc2)c2ccccc2S1(=O)=O,19% (active)
17,CCc1cccc(NC(=O)CN2C(=O)COc3ccc(S(=O)(=O)Nc4ccccc4)cc32)c1,82%
18,Cc1cc(C)cc(NC(=O)Nc2ccc3nc(N4CCN(C)CC4)cc(C)c3c2)c1,117%
19,COC(=O)c1ccc(Nc2nc(-c3ccc(C)cc3)nc3ccccc23)cc1,9% (active)
20,Cc1ccc(-c2noc(-c3ccc(N4CCN(C)CC4)c([N+](=O)[O-])c3)n2)cc1,85%
21,CCOc1ccc(C(=O)NCC(c2ccc3c(c2)OCO3)N2CCN(C)CC2)cc1 (stereo unspecified),78%
22,Cc1ccc(C(=O)c2cn(Cc3ccc(F)cc3)c3nc(C)ccc3c2=O)cc1,85%
23,COc1ccc2oc(=O)c(C(=O)NCCc3c(C)[nH]c4ccc(Br)cc34)cc2c1,45%
24,O=C(NCCCc1nc2ccccc2n1Cc1ccc(Cl)cc1)C1CCCCC1,64%

row,Structure (SMILES),survival
1,CSc1ccc(C2c3[nH]c4ccccc4c3CCN2C(=O)CCc2ccccc2)cc1 (stereo unspecified),87%
2,CCCCC1CCC(C(=O)N2CC(=O)Nc3ccc(F)cc3C2c2ccc(F)cc2)CC1 (stereo unspecified),38% (active)
3,COc1cccc(NC(=O)CN(CCc2ccccc2)S(=O)(=O)c2ccc(Cl)cc2)c1,52%
4,Cc1ccc(NC(=O)CCCn2c(=O)c3cccn3c3cccnc32)c(C)c1,87%
5,Cc1cc(C)c2c(=O)cc(C(=O)NCc3ccc(S(N)(=O)=O)cc3)oc2c1,117%
6,Cc1cccc(OC(=O)c2cc(-c3ccc4c(c3)OCCO4)on2)c1C,-1% (active)
7,COc1ccc(N(C)C(=O)c2nc(-c3cccc(F)c3)n3c2CCCCC3)c(OC)c1,74%
8,CCOC(=O)c1ccccc1NC(=O)CSc1nccn1Cc1ccco1,75%
9,N#Cc1cccc(NC(=O)C2CCN(c3nc(-c4ccc(Cl)cc4)no3)CC2)c1,82%
10,O=C(Nc1ccc(F)cc1F)N1CCc2c(sc3c2CCCC3)C1c1ccc(F)cc1 (stereo unspecified),93%
11,CCCOc1ccc(C(=O)Nc2cccc(-c3nc4ccccc4[nH]3)c2)cc1,28% (active)
12,COc1ccc(Cn2c(C(=O)O)c(CNCCc3cc(OC)ccc3OC)c3ccc(C)cc32)cc1,85%
13,Cc1cc(C)cc(NC(=O)CSc2nncn3c2cc2occc23)c1,46% (active)
14,CCN(CC)c1ccc(C2Nc3ccccc3-c3cc(C)nn32)cc1 (stereo unspecified),7% (active)
15,Cc1ccc(S(N)(=O)=O)cc1NC(=O)c1c(-c2c(Cl)cccc2Cl)noc1C,55% (active)
16,O=C(Nc1sc2c(c1C(=O)Nc1cccc(Cl)c1)CCCC2)c1cccs1,159%
17,O=C(COCc1cc(-c2ccco2)on1)Nc1cc(Cl)ccc1O,0% (active)
18,Cc1c(C(=O)OC2CCC(C)CC2)[nH]c2c1C(=O)CC(c1ccc(N(C)C)cc1)C2 (stereo unspecified),68%
19,COc1cccc(CNc2nc3c(-c4ccccc4)nnn3c3ccccc23)c1,84%
20,CCCCN(CC)C(=O)c1nn(-c2ccc(OC)cc2)c(=O)c2c1c1ccccc1n2C,82%
21,O=C(NCCc1ccc(Cl)cc1)c1ccc(Cn2c(=O)c3cccn3c3cccnc32)cc1,43% (active)
22,COc1ccccc1C(=O)Nc1c(C(=O)N(C)c2ccccc2)sc2nc(C)cc(C)c12,58%
23,CCOc1ccc(NC(=O)CSc2nnc(-c3ccncc3)n2-c2ccccc2)cc1,122%
24,CCOC(=O)c1c(C)[nH]c(C)c1S(=O)(=O)N1CCC(C(=O)N2CCN(c3ccccc3)CC2)CC1,90%

row,Structure (SMILES),survival
1,Cc1c(-c2nsc(NC(=O)c3cccc(Cl)c3)n2)nnn1-c1ccccc1C(F)(F)F,-4% (active)
2,CCOc1ccc(/C=C/C(=O)Nc2sc3c(c2C(=O)OC)CCCC3)cc1,110%
3,O=C(c1ccco1)n1nc(-c2ccccc2)nc1NCc1ccccc1Cl,96%
4,CC1CCN(S(=O)(=O)c2csc(C(N)=O)c2)CC1,85%
5,CC1CCCN(c2ncnc3c2nnn3C)C1 (stereo unspecified),75%
6,CCOc1ccc(NC(=O)Cn2cc(C(=O)c3ccc(CC)cc3)c(=O)c3cc4c(cc32)OCO4)cc1,86%
7,COCCn1c(SCC(=O)c2ccc(C)cc2)nc2cc(C(=O)NC3CCCC3)ccc2c1=O,89%
8,O=C(Cn1ccn(-c2ccc(F)c(F)c2)c(=O)c1=O)Nc1ccccc1F,65%
9,CC(C)(C)OC(=O)N/N=C/c1cccc(O)c1,79%
10,COc1ccc(OCc2nc3ccccc3n2Cc2ccc(C(C)(C)C)cc2)cc1,-9% (active)
11,CCN(CC)S(=O)(=O)c1ccc2c(c1)N(CC(=O)NCCCN1CCN(c3cc(Cl)ccc3C)CC1)C(=O)CO2,53%
12,COc1ccc(NC(=O)c2cc3nc(-c4ccc(Cl)c(Cl)c4)cc(C(F)(F)F)n3n2)c(OC)c1,47% (active)
13,CCN1CCN(C(=O)c2ccc3c(c2)N(Cc2cccc(F)c2)C(=O)c2ccccc2S3)CC1,85%
14,Cc1cc(NC(=O)CCc2nc3cccnc3n2Cc2cccs2)ccc1Br,50%
15,COc1cccc(CNC(=O)CCCn2ncn3c(cc4occc43)c2=O)c1OC,119%
16,Cc1cc(OCCn2c(C3CC(=O)N(Cc4ccc(F)cc4)C3)nc3ccccc32)ccc1Cl (stereo unspecified),1% (active)
17,CN(C(=O)CSc1nc2ccc(NC(=O)COc3ccc(Cl)cc3)cc2s1)c1ccccc1,72%
18,CCn1c(SCC(=O)Nc2cc(Cl)ccc2OC)nc2c([nH]c3ccccc32)c1=O,101%
19,Cn1c(=O)n(C)c2cc(NS(=O)(=O)c3ccc(F)cc3)c(NCc3ccccc3)cc21,68%
20,O=C(CCCSc1nc(-c2ccco2)cc(C(F)(F)F)n1)Nn1cnnc1,72%
21,CC(C)(CC(=O)NCc1ccc(Cl)cc1Cl)CC1=NS(=O)(=O)c2ccccc2N1,75%
22,CCOc1cccc(NC(=O)c2ccc(F)c(S(=O)(=O)N(CC)c3cccc(C)c3)c2)c1,86%
23,COc1ccc(-c2nc3ccc(NS(=O)(=O)c4ccc(Cl)cc4)cc3o2)cc1,23% (active)
24,Cc1ccc(OCC(=O)OC2=C(C(=O)c3ccccc3)N(C)S(=O)(=O)c3ccccc32)cc1,82%
